We go through eight molecules from PubChem BioAssay (NCATS).

The structures appear in SMILES notation. Several values for one entry are separate records, joined by “and”; a condition that tells them apart may be missing. Equal entries are not always repeated. Records with an inconclusive call do not appear. Activity calls are given as the source filed them. Unless noted, the call rests on the fitted dose curve; in most records, active means well fitted curve in the direction sought with a large enough effect; inconclusive means small, poorly fitted or top-dose-only effect, or another doubt; inactive means no such curve, though single readings can be large; an effect the other way counts as inactive or inconclusive.

The nature of assay [1]: Cell Viability - BJ (AID 421; calls by dose curve;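 further: potency means the concentration at half of the fitted maximal effect; cells exposed to compound for 40 hours at 37 °C before readout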). Conditions: BJ fibroblast viability, qHTS. In outline:
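Cytotoxicity as drop in intracellular ATP (CellTiter-Glo, 20 min RT) after 40 hr compound exposure of BJ fibroblasts at 37 °C. Titrations scaled between DMSO and 100 uM tamoxifen, Hill-fitted for AC50.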

Assay [2] in a line: Cell Viability - Jurkat (AID 426;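 active means dose-dependent loss of cell ATP signal giving a full or clear fitted curve, ranked by lower potency value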;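 further: potency means the concentration at half of the fitted maximal effect; cells exposed to compound for 40 hours at 37 °C before ATP read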). The note with it: qHTS. In outline: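 Seed 5000 Jurkat E6-1 cells/well; add compound; incubate 40 hr at 37 °C; add CellTiter-Glo; wait 20 min at room temperature; read luminescence. Fit concentration-response with Hill equation for AC50.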
The nature of assay [3]: Cell Viability - NIH 3T3 (AID 541).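 Further: cells exposed to compound for 40 hours; nearly all actives have a fitted effect of over 25% in size.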 Further: potency means the concentration at half of the fitted maximal effect.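 On activity change, negative = cytotoxicity: plate controls were DMSO alone for no effect and tamoxifen positive control for full effect.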 Conditions: NIH 3T3 cell viability, qHTS; activity change, negative = cytotoxicity: at 92.2 µM (top of the series). In outline:
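AC50 values reflect concentration-dependent loss of intracellular ATP in NIH 3T3 cells after 40 hr treatment in complete culture medium, quantified by luciferase-based luminescence.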
In general terms: qHTS replaces the single test concentration by a dilution series.

The nature of assay [4]: Cell Viability - H-4-II-E (AID 543).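 Further: cells exposed to compound for 40 hours; on the % scale 0 is the no-effect control and ±100 the full control effect; nearly all actives have a fitted effect of over 35% in size.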 Conditions: H-4-II-E rat hepatoma viability; series mostly up to 92.2 µM. In outline:
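Here, cytotoxicity is measured in the rat hepatoma line H-4-II-E as loss of intracellular ATP after 40 hr compound treatment, detected by luciferase luminescence.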

Assay [5] is described as follows: Cell Viability - LYMP2-004 (AID 966).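 Further: plate controls were DMSO only for no effect and tetraoctylammonium bromide control for full effect; nearly all actives have a fitted effect of over 65% in size.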 The note with it: LYMP2-004 lymphoblastoid cell viability, qHTS; series mostly up to 92.2 µM. In outline:
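Acute toxicity is scored as a concentration-dependent drop in intracellular ATP, quantified by luciferase luminescence, in human lymphoblastoid cells exposed to compound for 24 hr. AC50 derives from Hill-equation modelling.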

Assay [6] has as its target Estrogen receptor (Homo sapiens) (UniProt P03372). Put plainly: qHTS assay for small molecule antagonists of estrogen receptor alpha signaling (AID 588513; active means well fitted curve in the direction sought with a large enough effect in the signal ratio, with a control signal flat, not every such curve was filed as active; the % refers to the signal ratio; further: on the % scale 0 is the no-effect control and ±100 the full control effect). The note with it: ER-alpha-UAS-bla HEK293, beta-lactamase ratio, antagonist mode; series mostly up to 76.9 µM. In outline: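 ER-alpha-UAS-bla GripTite HEK 293 cells in medium with 2% charcoal/dextran-treated FBS were preincubated 4 h at 37 C, dosed with compound (1:2 titration), stimulated with 0.5nM 17-beta-estradiol for 18 h, then read by CCF4 beta-lactamase fluorescence.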

Assay [7] has the same target. Briefly: qHTS assay for small molecule agonists of estrogen receptor alpha signaling (AID 588514; calls by dose curve;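 further: 0% = vehicle only and 100% = reference agonist; nearly all actives have a fitted effect of over 70% in size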). The note with it: ER-alpha-UAS-bla HEK293, beta-lactamase ratio, 18 h; series mostly up to 76.8 µM. In outline:
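Reporter-gene assay. […] controls beta-lactamase in HEK 293 GripTite cells; after 18 hrs with compound, CCF4 substrate is added for 2 hrs and fluorescence is read.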

A short description of assay [8]: qHTS assay for small molecule antagonists of peroxisome proliferator-activated receptor delta signaling (AID 588535; active means well fitted inhibition curve with a large enough effect in the signal ratio, with a control signal flat, not every such curve was filed as active; the % refers to the signal ratio;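 on max response: cells co-treated with a PPAR-delta agonist as stimulator during compound exposure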). Conditions: HEK293T PPARd-UAS-bla, beta-lactamase FRET ratio, 18 h; 460 nm channel. In outline:
(§1)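 Cells were seeded at 4000 per well in assay medium containing 2% charcoal/dextran FBS and held 5 hrs at 37 C. Compounds were then added for 18 hrs. CCF4 substrate was applied for 2 hrs at room temperature before fluorescence reading.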

Assay [9] deals with Peroxisome proliferator-activated receptor delta (Homo sapiens) (UniProt Q03181). The assay is described as above. Conditions: HEK293T PPARd-UAS-bla, beta-lactamase FRET ratio, 18 h; series mostly up to 76.7 µM. In outline:
as §1

In assay [10] the target is Peroxisome proliferator-activated receptor gamma (Homo sapiens) (UniProt P37231). Briefly: qHTS assay for small molecule antagonists of peroxisome proliferator-activated receptor gamma signaling (AID 588537; active means well fitted inhibition curve with a large enough effect in the signal ratio, with a control signal flat, not every such curve was filed as active; the % refers to the signal ratio;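 further: reporter cells co-stimulated with 50 nM rosiglitazone agonist during compound treatment; % of control where 0% means no effect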). Conditions: HEK293 PPARg-UAS-bla, beta-lactamase ratio, antagonist mode; series mostly up to 76.8 µM. In outline: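 Step one: plate 3000 HEK293 UAS-bla cells per well in medium with 1% stripped serum and hold 6-6.5 h at 37 C. Step two: add compound and 50 nM agonist for 16 h. Step three: CCF4 loading, fluorescence read.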

The target in assay [11] is Retinoic acid receptor RXR-alpha (Homo sapiens) (UniProt P19793). Briefly: qHTS assay for small molecule agonists of retinoid X receptor alpha signaling (AID 588544; calls by dose curve;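 further: 0% = DMSO basal wells and 100% = reference agonist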). The note with it: HEK293T RXRa-UAS-bla, beta-lactamase reporter, 18 h; series mostly up to 76.7 µM.
Assay [12] in a line: qHTS assay for small molecule disruptors of the mitochondrial membrane potential - 5 hr assay (AID 651755; calls by dose curve; further: on the % scale 0 is the no-effect control and ±100 the full control effect; nearly all actives have a fitted effect of over 40% in size). Conditions: JC-1-type ratio dye; series mostly up to 92.2 µM. In outline: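 HepG2 cells (2,000/well), attached overnight, exposed to compound 5 hr at 37C, then Mito-MPS dye 30 min. Fluorescence read for monomers (490/535 nm) and aggregates (540/590 nm).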
Assay [13] is described as follows: qHTS assay for environmental chemicals that activate the Aryl hydrocarbon Receptor (AhR) signaling pathway (AID 651777). Further: % of control where 0% means no effect; nearly all actives have a fitted effect of over 15% in size. Conditions: 1A2-DRE human hepatoma cells, luciferase, 24 h; activation: stronger effect = higher value. In outline:
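Concentration–response screening used 1,200 1A2-DRE cells per well, 24 hr compound exposure (37 C, 5% CO2), and One-Glo luminescence as the AhR-driven CYP1A2 reporter signal.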

Assay [14] in a line: qHTS assay for small molecule agonists of the antioxidant response element (ARE) signaling pathway measured by Nrf2-dependant transcriptional activity (AID 720636; active means well fitted curve in the direction sought with a large enough effect in the repeat runs; an effect the other way counts as inactive or inconclusive;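 further: HepG2 cells with an ARE-driven luciferase reporter; % of control where 0% means no effect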). Conditions: ARE-luc HepG2, Nrf2 luciferase reporter, 16 h; series mostly up to 92.4 µM. In outline:
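Attachment 6 hr at 37 C, then compound versus DMSO vehicle for 16 hr in ARE-luc HepG2 cells (1% dialyzed FBS); luminescence recorded 30 min after ONE-Glo addition at room temperature.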

Assay [15] is described as follows: Cell Viability - Hek293 (AID 427;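 active means compounds whose dose-response curve shows a full or clear partial loss of cell viability, called from curve shape rather than a numeric limit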;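 further: potency means the concentration at half of the fitted maximal effect; cells exposed to compound for 40 hours at 37 °C before reading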). The note with it: qHTS. In outline: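 Luminescent ATP content (CellTiter-Glo, 20 min at room temperature) was measured after a 40 hr, 37 °C compound exposure of HEK293 cells. AC50 values came from Hill-equation fits of qHTS concentration-response data normalized to DMSO and 100 uM tamoxifen.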
Assay [16] is described as follows: MultiTox-Fluor Cytotoxicity Assay - LYMP1-001 - Live Cells (AID 947).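 Further: 0% = DMSO only and full inhibition = tetraoctylammonium bromide control.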 The note with it: LYMP1-001 lymphoblastoid cells, live-cell protease fluorescence viability; series mostly up to 92.2 µM.
Assay [17] deals with Glucocorticoid receptor (Homo sapiens) (UniProt P04150). Put plainly: qHTS assay for small molecule agonists of glucocorticoid receptor signaling (AID 588532; active means well fitted curve in the direction sought with a large enough effect in the signal ratio, with a control signal flat; the % refers to the signal ratio;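 further: 100% = dexamethasone at 0.1 µM and 0% = DMSO only wells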). The note with it: HeLa MMTV-bla, beta-lactamase ratio, agonist, 18 h; stronger effect = higher value; percent of dexamethasone control, DMSO zero. In outline:
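MMTV-bla HeLa beta-lactamase reporter cells in 1% charcoal/dextran FBS medium, compounds up to 92 uM for 18 h at 37 C, CCF4 readout; normalized to 0.1 uM dexamethasone (100%), EC50 and efficacy from Hill fits.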

The target is the same in assay [18]. Briefly: qHTS assay for small molecule antagonists of glucocorticoid receptor signaling (AID 588533; active means well fitted inhibition curve with a large enough effect in the signal ratio, with a control signal flat, not every such curve was filed as active; the % refers to the signal ratio;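 further: cells stimulated with 2 nM dexamethasone as agonist; on the % scale 0 is the no-effect control and ±100 the full control effect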). The note with it: HeLa MMTV-bla, GRE beta-lactamase ratio, antagonist mode, 18 h; series mostly up to 76.8 µM. In outline:
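Antagonist-mode qHTS: compound titrations added to GRE-bla HeLa cells, then dexamethasone 2 nM final; 18 h, 37 C. CCF4 FRET fluorescence normalized to dexamethasone and DMSO; IC50 from Hill fit.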

Assay [19] is described as follows: qHTS assay for small molecule agonists of the antioxidant response element (ARE) signaling pathway (AID 651741; active means well fitted activation curve with a large enough effect in the signal ratio; the % refers to the signal ratio; further: potency means the concentration at half of the fitted maximal effect; on activation: % of control where 0% means no effect). The note with it: HepG2 ARE-bla reporter, beta-lactamase FRET ratio, 16 h; series mostly up to 96 µM. In outline:
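HepG2 ARE-bla cells plated at 2,000 cells/well and incubated 5 h at 37 C/5% CO2 received 23 nL compound in DMSO. After 16 h at 37 C, LiveBLAzer B/G FRET substrate was applied for 2 h at room temperature and fluorescence read.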

Assay [20] deals with Peroxisome proliferator-activated receptor gamma (Homo sapiens) (UniProt P37231). Briefly: qHTS assay for small molecule agonists of peroxisome proliferator-activated receptor gamma signaling (AID 588536; active means well fitted curve in the direction sought with a large enough effect in the signal ratio, with a control signal flat, not every such curve was filed as active; the % refers to the signal ratio;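 further: 0% = DMSO basal wells and 100% = rosiglitazone at 2 µM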). Conditions: HEK293 PPARg-UAS-bla, beta-lactamase ratio, 16 h, percent of rosiglitazone response, DMSO as zero; series mostly up to 76.7 µM. In outline:
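Ratiometric blue/green fluorescence (405 nm excitation; 460 and 530 nm emission) from CCF4-loaded HEK293 reporter cells serves as signal. Exposure to test compounds lasts 16 h at 37 C in medium containing 1% charcoal/dextran-treated serum.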

Peroxisome proliferator-activated receptor delta (Homo sapiens), sequence (Q03181 whole entry, looked up): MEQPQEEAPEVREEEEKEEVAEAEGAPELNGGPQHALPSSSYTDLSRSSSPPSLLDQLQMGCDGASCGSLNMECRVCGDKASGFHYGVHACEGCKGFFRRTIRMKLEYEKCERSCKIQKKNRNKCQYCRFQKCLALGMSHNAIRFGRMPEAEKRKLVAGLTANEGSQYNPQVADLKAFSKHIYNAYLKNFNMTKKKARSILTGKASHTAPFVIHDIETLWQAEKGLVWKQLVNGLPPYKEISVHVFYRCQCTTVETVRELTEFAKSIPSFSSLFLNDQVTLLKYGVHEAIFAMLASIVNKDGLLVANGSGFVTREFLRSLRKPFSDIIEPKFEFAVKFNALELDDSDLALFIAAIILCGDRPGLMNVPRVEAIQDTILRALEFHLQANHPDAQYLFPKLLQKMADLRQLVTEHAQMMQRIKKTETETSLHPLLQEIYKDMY
Estrogen receptor (Homo sapiens), sequence (P03372 whole entry, looked up): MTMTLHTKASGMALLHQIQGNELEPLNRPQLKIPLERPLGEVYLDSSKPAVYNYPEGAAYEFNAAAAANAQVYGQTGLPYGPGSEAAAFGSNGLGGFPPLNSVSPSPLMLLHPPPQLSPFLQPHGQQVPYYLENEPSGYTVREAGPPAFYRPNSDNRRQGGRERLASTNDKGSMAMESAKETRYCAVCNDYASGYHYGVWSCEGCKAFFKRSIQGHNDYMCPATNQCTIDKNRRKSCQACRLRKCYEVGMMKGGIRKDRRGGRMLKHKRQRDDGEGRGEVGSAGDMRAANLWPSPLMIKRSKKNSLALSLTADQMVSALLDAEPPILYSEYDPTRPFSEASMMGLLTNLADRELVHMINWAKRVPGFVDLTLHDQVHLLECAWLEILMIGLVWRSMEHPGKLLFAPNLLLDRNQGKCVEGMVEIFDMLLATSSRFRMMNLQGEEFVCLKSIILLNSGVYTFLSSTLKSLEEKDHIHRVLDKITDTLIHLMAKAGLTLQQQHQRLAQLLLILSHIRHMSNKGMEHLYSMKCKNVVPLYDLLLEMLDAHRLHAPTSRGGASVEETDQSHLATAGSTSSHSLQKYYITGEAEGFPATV
Glucocorticoid receptor (Homo sapiens), sequence (P04150 whole entry, looked up): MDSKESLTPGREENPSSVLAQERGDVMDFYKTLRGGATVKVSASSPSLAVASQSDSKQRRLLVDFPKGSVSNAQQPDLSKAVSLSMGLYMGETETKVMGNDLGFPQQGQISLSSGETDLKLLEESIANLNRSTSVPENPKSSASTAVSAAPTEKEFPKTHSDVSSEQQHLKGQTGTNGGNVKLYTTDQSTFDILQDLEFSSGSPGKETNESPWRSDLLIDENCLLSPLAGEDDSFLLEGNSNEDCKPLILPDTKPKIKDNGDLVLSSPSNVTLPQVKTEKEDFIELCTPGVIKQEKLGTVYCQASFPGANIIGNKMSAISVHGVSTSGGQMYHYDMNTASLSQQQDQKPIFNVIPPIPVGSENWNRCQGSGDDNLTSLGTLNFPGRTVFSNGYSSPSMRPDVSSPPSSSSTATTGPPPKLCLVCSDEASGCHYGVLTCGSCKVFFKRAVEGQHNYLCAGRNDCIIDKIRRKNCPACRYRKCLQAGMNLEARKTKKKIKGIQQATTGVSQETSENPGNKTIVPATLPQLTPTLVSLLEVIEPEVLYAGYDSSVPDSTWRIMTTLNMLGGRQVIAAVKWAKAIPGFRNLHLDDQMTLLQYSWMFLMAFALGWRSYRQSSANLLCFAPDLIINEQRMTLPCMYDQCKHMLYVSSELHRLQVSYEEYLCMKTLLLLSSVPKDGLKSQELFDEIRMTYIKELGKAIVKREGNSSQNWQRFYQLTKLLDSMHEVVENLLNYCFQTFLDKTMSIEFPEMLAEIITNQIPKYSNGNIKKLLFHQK
Peroxisome proliferator-activated receptor gamma (Homo sapiens), sequence (P37231 whole entry, looked up): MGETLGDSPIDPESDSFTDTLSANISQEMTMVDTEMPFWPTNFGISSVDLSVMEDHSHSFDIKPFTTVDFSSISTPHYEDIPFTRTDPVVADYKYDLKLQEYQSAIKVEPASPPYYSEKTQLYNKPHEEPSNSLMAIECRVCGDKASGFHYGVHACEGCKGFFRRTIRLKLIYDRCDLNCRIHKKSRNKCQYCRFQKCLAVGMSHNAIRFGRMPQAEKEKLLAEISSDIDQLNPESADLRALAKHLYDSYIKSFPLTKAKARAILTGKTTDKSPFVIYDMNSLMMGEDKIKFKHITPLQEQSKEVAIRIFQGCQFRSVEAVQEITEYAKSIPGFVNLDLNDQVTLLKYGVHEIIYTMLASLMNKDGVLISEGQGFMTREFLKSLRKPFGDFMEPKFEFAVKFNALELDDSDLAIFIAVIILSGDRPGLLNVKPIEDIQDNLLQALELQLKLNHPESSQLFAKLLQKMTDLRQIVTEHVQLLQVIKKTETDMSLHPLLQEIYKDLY
Retinoic acid receptor RXR-alpha (Homo sapiens), sequence (P19793 whole entry, looked up): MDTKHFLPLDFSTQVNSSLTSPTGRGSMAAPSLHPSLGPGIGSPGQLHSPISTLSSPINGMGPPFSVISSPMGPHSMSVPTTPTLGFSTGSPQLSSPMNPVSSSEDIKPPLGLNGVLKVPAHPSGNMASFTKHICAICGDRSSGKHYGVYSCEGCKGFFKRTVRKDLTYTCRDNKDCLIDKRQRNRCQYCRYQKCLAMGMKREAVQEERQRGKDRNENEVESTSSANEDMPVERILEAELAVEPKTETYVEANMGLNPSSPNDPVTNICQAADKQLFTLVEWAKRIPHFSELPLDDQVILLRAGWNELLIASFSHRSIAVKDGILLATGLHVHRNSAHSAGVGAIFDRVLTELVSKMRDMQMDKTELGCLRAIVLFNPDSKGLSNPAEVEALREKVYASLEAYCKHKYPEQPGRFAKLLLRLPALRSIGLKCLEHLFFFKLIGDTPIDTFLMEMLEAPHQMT

For the molecule `CCCN(CCC)c1c([N+](=O)[O-])cc(C(F)(F)F)cc1[N+](=O)[O-]`, the Potency in [1] and in assay [2] was > 92 µM (inactive) throughout. In addition, the Potency result in [3], in assay [4], in assay [5], in assay [6], in assay [7] and in assay [10] was “inactive” each time. The Potency entry in assay [12] and in [14] was “inactive” each time. Further, the max response in assay [8] was determined as 0.867%. For the same molecule, the outcome in assay [9] and in assay [11] was inactive. Also, the activation in assay [13] is 0.344% (inactive) and 0.563% (inactive).

Turning to `C(CCOCC1CO1)COCC1CO1` (stereo not drawn), the figures for the Potency in assay [1], in assay [15] and in assay [19] were > 92 µM (inactive), > 92 µM (inactive) and 66.8 µM (active), respectively. For the same molecule, the Potency result in assay [3], in assay [4], in assay [6], in assay [7], in [12] and in assay [14] was “inactive” in each case. In addition, the molecule was called inactive in assay [16], in [18], in assay [9] and in assay [11]. Moreover, the activation in [17] was -0.372% (inactive). Also, in assay [8], the max response is -10%.

On to `CSSC`, for which the Potency in [1], in [2] and in [15] was > 92 µM (inactive) in each case. Also, the Potency result in assay [3], in assay [4], in [19] and in assay [14] was “inactive” throughout. Besides, in assay [11], the result was inactive.

In the case of `ClC(Cl)Br`, the Potency in assay [1] and in assay [2] was > 92 µM (inactive) throughout. Moreover, the Potency result in assay [3], in assay [4], in [5], in assay [6], in assay [7] and in assay [10] was “inactive” each time. Also, the Potency entry in assay [12] and in [14] was “inactive” in each case. Further, the call in assay [16], in assay [18], in assay [9], in assay [20] and in [11] was inactive. The results for the activation in assay [17] and in assay [13] were -5.41% (inactive) and 0.136% (inactive), respectively. The max response in assay [8] was -6.86%.

Turning to `O=C(O)C(Br)Br`, the results for the Potency in assay [1] and in assay [19] were > 92 µM (inactive) and 2.98 µM (active), respectively. For the same molecule, the Potency entry in [3], in assay [4], in [5], in [6], in [7] and in assay [10] was “inactive” in each case. In assay [12], the Potency entry was “inactive”. For the same molecule, the outcome in [16], in [20] and in [11] was inactive.

For the molecule `CCOP(=O)(OCC)OCC`, the Potency in assay [2] and in [15] was > 92 µM (inactive) throughout. In addition, the Potency result in assay [3], in [4], in assay [5], in assay [10], in [19] and in assay [12] was “inactive” in each case. The Potency result in assay [14] is “inactive”. The outcome in assay [16], in assay [18], in assay [9], in [20] and in assay [11] was inactive. For the same molecule, the activation in [17] is 4.27% (inactive) and 16.4% (inactive); in assay [13], -0.171% (inactive) and -0.669% (inactive). Besides, the max response in [8] is 8.93% and -1.46%.

Regarding `O=[N+]([O-])c1ccccc1CCl`, the Potency in assay [1] is > 92 µM (inactive); in assay [15], > 92 µM (inactive); in assay [3], 12.6 µM (active). The call in assay [16], in [18], in assay [9], in assay [20] and in [11] was inactive. Moreover, the Potency result in assay [5], in assay [6], in assay [7], in [10] and in [14] was “inactive” throughout. Also, the activation in assay [17] is 1.82% (inactive). The max response in [8] is -16.6%.

Turning to `Cc1cc(C)cc(OP(=O)(Oc2cc(C)cc(C)c2)Oc2cc(C)cc(C)c2)c1`, the Potency in [1] is > 92 µM (inactive). For the same molecule, the Potency entry in assay [4], in [6], in [10] and in assay [14] was “inactive” each time. Moreover, the outcome in assay [16], in assay [18] and in assay [11] was inactive. Besides, in [17], the activation is -3.84% (inactive).
